# Measured values taken from PubChem BioAssay (Tox21).
# Results filed as inconclusive are left out. Where a call stands in place of a potency, no number is given. The source made the active and inactive calls. The call rests on the fitted dose curve.
# Assay: p53 small molecule agonists, cell-based qHTS assay with rat liver microsomes: qHTS cell viability counter screen (AID 1963580); further: nearly all actives have a fitted effect of over 45% in size
# Settings: p53RE-bla HCT-116 + rat microsomes, ATP viability, 16 h; series mostly up to 66 µM
# From the text: National Center for Advancing Translational Sciences [NCATS]
# Division of Preclinical Innovation [DPI]
# U.S. Environmental Protection Agency [EPA]
# National Institutes of Environmental Health Sciences [NIEHS]
# National Toxicology Program [NTP]
# U.S. Food and Drug Administration [FDA]
# p53, a tumor suppressor protein, is activated following cellular insult, including DNA damage and other cellular stresses. The activation of p53 regulates cell fate by inducing DNA repair, cell cycle arrest, apoptosis, or cellular senescence. The activation of p53, therefore, is a good indicator of DNA damage and other cellular stresses. The CellSensor p53RE-bla HCT-116 cell line contains a stably integrated beta-lactamase reporter gene under control of the p53 response elements. The activation of the reporter gene under culture conditions can be detected by fluorescence intensity. This cell line was used to screen the Tox21 10K compound library in the condition of presence of rat liver microsomes and to identify agonists that activate the p53 signaling pathway after in vitro metabolic activation (Ooka et al., Archive of Toxicology 96:1975-1987, 2022). The cytotoxicity of the Tox21 compound library against the p53 RE-bla HCT-116 cell line was tested in parallel by measuring the intra cellular ATP content in the same wells.
# Tox21 Assay Protocol Summary:
# The p53RE-bla cells were dispensed at 4,000cells/3ul/well in 1536-well black-clear bottom plates. After the assay plates were incubated at 37 C, 5% CO2 incubator for 5 hours, 23 nL of compounds dissolved in DMSO, positive controls or DMSO only was transferred to the assay plate. Following compound addition, 3 uL of rat liver microsomes (Molecular Toxicology, Boone, NC) at final concentration of 0.5 mg/mL and 1uL of B-Nicotinamide adenine dinucleotide 2'-phosphate (NADPH) at final concentration of 0.5 mg/mL were transferred to the assay plate. The plates were incubated at 37 C for 16 hours. 1 uL of LiveBLAzer detection mixture was added to each well and the plates were incubated at room temperature in the dark for 2 h. Fluorescence intensity at 460 and 530 nm emission and 405 nm excitation were measured by an Envision plate reader. For cell viability readout that measures cytotoxicity, 4 ul/well of CellTiter-Glo reagent was added into the assay plates using a Flying Reagent Dispenser. After 30 min incubation at room temperature, the luminescence intensity in the plates was measured using a ViewLux plate reader.
SMILES,Potency,"activity change, negative = cytotoxicity"
O=C1C(CCS(=O)c2ccccc2)C(=O)N(c2ccccc2)N1c1ccccc1 (stereo not given),inactive,–
Cc1cccc(C(=O)O)c1[N+](=O)[O-],inactive,–
N#CCc1ccc(Cl)cc1Cl,inactive,–
C#C[C@]1(OC(C)=O)CC[C@H]2[C@@H]3CCC4=C[C@@H](OC(C)=O)CC[C@@H]4[C@H]3CC[C@@]21C,inactive,–
COc1ccc(CN(CCN(C)C)c2ncccn2)cc1,inactive,–
OC1(c2ccc(Cl)c(C(F)(F)F)c2)CCN(CCCC(c2ccc(F)cc2)c2ccc(F)cc2)CC1,inactive,–
Nc1nc(-c2ccccc2)c(Br)c(=O)[nH]1,inactive,–
Nc1nc(Cl)nc2c1ncn2[C@@H]1O[C@H](CO)[C@@H](O)[C@@H]1F,inactive,–
Cc1ccc(C(=O)Oc2ccc(C(O)CNC(C)(C)C)cc2OC(=O)c2ccc(C)cc2)cc1 (stereo not given),inactive,–
CCCCCCC(CCCCCCCCCCC(=O)OCC(COC(C)=O)OC(C)=O)OC(C)=O (stereo not given),inactive,–
CCCCCc1ccc(Cl)cc1,inactive,–
CC(CC(C)(C)C)CC(C)(C)CC(C)(C)C (stereo not given),inactive,–
CC(=O)Oc1cc2c(s1)CCN(C(C(=O)C1CC1)c1ccccc1F)C2 (stereo not given),inactive,–
N[C@H]1CN(c2c(F)cc3c(=O)c(C(=O)O)cn(C4C[C@H]4F)c3c2Cl)CC12CC2 (stereo not given in full),inactive,–
Nc1nc(N)nc(-c2cc(Cl)ccc2Cl)n1,inactive,–
Cc1c(N=C=O)cccc1N=C=O,inactive,–
CCCOc1ccc(C(=O)OCCN(CC)CC)cc1N,inactive,–
CN(C(=O)CCCOc1ccc2[nH]c(=O)ccc2c1)C1CCCCC1,inactive,–
Oc1ccc(Oc2ccccc2)cc1,inactive,–
Cc1ncc(CO)c(C=O)c1O,inactive,–

SMILES,Potency,"activity change, negative = cytotoxicity"
CCN(CC)CCNC(=O)c1cc(Cl)c(N)cc1OC,inactive,–
CCOC(=O)c1ccc(OC(=O)CCCCCN=C(N)N)cc1,inactive,–
CC1=CCC2C(C1)C2(C)C (stereo not given),inactive,–
CN(C)CCCSc1ccccc1NC(=O)/C=C/c1ccccc1,inactive,–
CCOC(=O)c1ccc(NC(=O)CN2CCCCC2)cc1,inactive,–
CCCCN1C=CN(C)C1,–,1.05% [at 13.5 µM] (inactive)
COC(=O)CS,inactive,–
CCOC(=O)C(=O)CCc1ccccc1,inactive,–
CC(C)=CC(=O)O,inactive,–
CCOC(=O)CC(CC(=O)OCC)(OC(C)=O)C(=O)OCC,inactive,–
Nc1cccc(S(=O)(=O)c2cccc(N)c2)c1,inactive,–
Cc1cc(NC(=O)C2=C(O)c3ccccc3S(=O)(=O)N2C)no1,inactive,–
CCCCc1nc(Cl)c(CO)n1Cc1ccc(-c2ccccc2-c2nn[nH]n2)cc1,inactive,–
O=C(O)c1snc(Cl)c1Cl,inactive,–
CCCCC(CC)C(=O)OC(C)C (stereo not given),inactive,–
C[C@@H](CN1CC(=O)NC(=O)C1)N1CC(=O)NC(=O)C1,inactive,–
CC(=O)O[C@@H]1CC2CCC1(C)C2(C)C (stereo not given in full),inactive,–
C/C(=C(\CCOP(=O)(O)O)SC(=O)c1ccccc1)N(C=O)Cc1cnc(C)nc1N,–,1.33% [at 5.99 µM] (inactive)
CC(CNC1CCCCC1)OC(=O)c1ccccc1 (stereo not given),inactive,–
CCCCCc1ccco1,inactive,–
